NTR1 ag: activates human neurotensin receptor 1 | NTR1-U2OS beta-arrestin-GFP spot imaging, agonist mode | activation, % at 20 µM | 0.17% of 330,000 active | AID 493036;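 active means activation at or above 40% of the spot to cytoplasm intensity ratio, with at least 20 cells analyzed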;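 further: 0% = DMSO without peptide and 100% = 100 nM NTR1 peptide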
ANO1 activ: activators or potentiators of mouse TMEM16A chloride channel; B-score at 10 µM; HEK293 TMEM16A/YFP-H148Q/I152L, iodide quench fluorescence; stronger effect = lower value; AID 623877; 0.3% of 340,000 active; Q8BHY3;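 active means fluorescence-ratio B-score plate-corrected deviation score at least 3 library SD below zero, with starting fluorescence score within 5 deviations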;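 further: channel opened by trigger with iodide after compound preincubation; score built on the fluorescence ratio of max minus min over baseline; more negative score means more quench and so TMEM16A activation or potentiation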
CHO-K1 Ca PAM: M1 PAM counterscreen hit in parental CHO-K1 cells. ATP EC20, Fluo-8 calcium fluorescence; 0% at ATP EC20, 100% at ATP max. activation, % at 3 µM. 0.02% of 360,000 active. AID 602247;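 active means activation above the run cutoff, the mean activation of all test compounds plus 3 SD, cut at about 40% in these data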;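 further: peak over basal fluorescence ratio in a 140 s read after ATP addition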
CHO-K1 Ca ag: M1 agonist counterscreen hit in parental CHO-K1 cells. AID 602248. activation, % at 3 µM. Fluo-8 calcium fluorescence; scaled to maximal ATP response, vehicle zero. 0.48% of 360,000 active; in the data active means activation above about 15%;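 further: untransfected CHO-K1 host cells lacking M1 receptor as counterscreen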
CHO-K1 Ca antag: counter-screen for M1 antagonists: effect in parental CHO-K1 cells. ATP-induced calcium, Fluo-8 fluorescence. inhibition, % at 3 µM. 0.6% of 360,000 active;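 active means inhibition above a per-plate cutoff, the plate's mean sample inhibition plus 3 SD, cut at about 24% in these data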;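 further: 0% = DMSO plus EC80 ATP and 100% = DMSO alone without ATP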
TMEM16A inh: mouse TMEM16A channel inhibition, primary screen; Q8BHY3; HEK293 TMEM16A/YFP iodide influx fluorescence, ionomycin; normalized B-score (activity score, 25-100; higher = stronger inhibition) at 10 µM; 1.2% of 310,000 active; AID 588511;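 active means ratio plate-corrected score three or more library SD toward inhibition, starting fluorescence score within five deviations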;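 further: score derived from kinetic fluorescence span divided by baseline fluorescence per well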
Active calls of the source: *; i = inactive; · = no result given. Hits are enriched below; roughly 2.2% of the tested compounds scored in any of these assays.

SMILES	NTR1 ag	ANO1 activ	CHO-K1 Ca PAM	CHO-K1 Ca ag	CHO-K1 Ca antag	TMEM16A inh
CCC1Oc2ccccc2N(CC(=O)Nc2ccccc2OC)C1=O (stereo unspecified)	-1	i	-9	2	24*	i
C[C@@H]1O[C@H](C2CCCCC2)Cc2[nH][nH]c(=O)c21	·	·	5	0	-14	·
Cc1cccc(CS(=O)(=O)Cc2ccc(C(=O)NCc3ccccc3)o2)c1	0	i	11	6	-13	i
CCOC(=O)c1sc(-c2ccc(OC)cc2)cc1N	2	i	-6	0	28*	i
O=C(Nc1ccc(Cl)c(C(F)(F)F)c1)[C@@H]1CC=C[C@@H]2CCN(C3CC3)C(=O)[C@@H]21	-1	i	47*	0	-3	i
c1ccc(CNc2nc(N3CCOCC3)nc(N3CCOCC3)n2)cc1	-1	i	29	1	-27	i
COc1cccc(CNC(=O)CSCc2cnn(-c3ccccc3)c2-n2cccc2)c1OC	3	i	17	2	-10	100*
CCOC(=O)C1CCCN(CC(=O)N(C)c2c(N)n(Cc3ccccc3)c(=O)[nH]c2=O)C1 (stereo unspecified)	-3	i	-7	0	-9	·
CC(C)(C)CN1CCC(Oc2cccc(C(=O)NCCCOc3cccnc3)c2)CC1	3	i	-32	0	24*	i
c1ccc(COc2ncnc3c2ncn3CCCN2CCN(c3ncccn3)CC2)cc1	·	·	-10	0	7	·
CCN(CC)c1ccc2c(Cl)c(Br)c(=O)oc2c1	-4	i	-7	53*	73*	i
CCCCN(CCCC)c1ccc(C(=O)c2ccccc2C(=O)O)c(O)c1	3	i	8	15*	-1	i
CC(=O)c1cccc(S(=O)(=O)NCCC(=O)NC2CCCCCC2)c1	1	i	-19	0	-6	·
COc1ccc(CN2Cc3cccc4c3[C@@H](CC2=O)[C@H](O)[C@H](O)C4)cc1	2	-9.2*	7	0	-15	·
CCN1C(=O)[C@H]2[C@@H](c3ccc(C)cc3)N[C@]3(CCCN(Cc4ccc(OC)cc4)C3=O)[C@H]2C1=O	·	·	8	0	4	·
Cc1[nH]c2ccccc2c1SCC(=O)O	-1	i	20	0	-5	i
Nc1c(S(=O)(=O)c2ccccc2)c2nc3ccccc3nc2n1/N=C/c1ccco1	12	i	-6	0	26*	i
COc1ccc2c(c1)[nH]c1c(=O)n(/N=C/C3C(C)C=C(C)CC3C)c(=O)[nH]c12 (stereo unspecified)	0	i	16	2	-6	i
CC1(C)CCN2CCC(C)(C)c3c(O)ccc1c32	-3	i	3	34*	26*	i
CCc1ccc2oc(-c3ccc(OC)cc3)cc(=Nc3c(C)n(C)n(-c4ccccc4)c3=O)c2c1	31	i	2	3	-11	100*
COc1ccc(Nc2nc3ccccc3n3nnnc23)cc1	9	i	-6	0	-9	i
COc1ccc(NC(=O)Nc2cccc([N+](=O)[O-])c2)cc1Cl	8	i	-3	14	30*	i
Cc1cc(C)nc(NNS(=O)(=O)c2c(F)cc(F)cc2Br)n1	0	i	-10	0	4	·
CC(C)(C)C(=O)/C=c1\[nH]c(=O)/c(=C\c2ccc(C#N)cc2)s1	5	i	-7	0	25*	i
CC(C)Cn1c(=O)c2c(nc3n2CCCN3CCc2ccccc2)n(C)c1=O	3	i	7	3	15	25*
Cc1cc(C)c2c(=O)n(CC(=O)NCCCN3CCN(c4ccccc4F)CC3)sc2n1	1	·	·	·	·	100*
COc1ccccc1-c1ccc2c(c1)O[C@@H](CN(C)C(=O)c1ccncc1)[C@H](C)CN([C@@H](C)CO)S2(=O)=O	·	·	-8	4	-3	·
Fc1ccc(-c2nc3c(Cl)cc(C(F)(F)F)cn3c2Cc2cccc(Cl)c2)cc1	·	·	-6	-1	33*	·
CCOC(=O)C1=CCN(S(=O)(=O)c2ccc(C)cc2)C1c1ccc(C(C)C)cc1 (stereo unspecified)	·	·	0	1	16	·

From PubChem
